According to PubChem BioAssay:

Assay: plasmodial surface anion channel blockers, osmotic lysis – cell-based, P. falciparum Indochina, OD700, 2 h, primary screen (AID 1155);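 note: lysis reports solute entry through the parasite surface anion channel PSAC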
Conditions: P. falciparum Indochina infected erythrocytes, higher = more signal, called active from +8 up or from −8 down

z-score, inactive:
CCOC(=O)CCN1C(=O)[C@H]2[C@H]3[C@H](O)[C@H](O)CC(=NOCC=C(C)CCC=C(C)C)[C@H]3CC[C@H]2C1=O 0.887, CCOC(=O)[C@H](Cc1ccccc1)NC(=O)CCC1CC(OC(=O)NCc2cccc3ccccc23)CC2(CCCC(COC(=O)NCCOc3ccccc3)O2)O1 (stereo not given in full) -0.824, CCOC(=O)[C@H](CC(C)C)NC(=O)CCC1CC(OC(=O)NCCc2ccc(F)cc2)CC2(CCCC(COC(=O)NCCCN3CCCC3=O)O2)O1 (stereo not given in full) 0.0591, CC(=O)OC[C@H]1O[C@H](CC=NOC(C)CN2CCCCc3nc(C)c(C)cc32)C=C[C@@H]1OC(C)=O (stereo not given in full) 0.324, C#CCCCON=C1[C@H]2CCn3c(=O)n([C@@H](CC)c4ccccc4)c(=O)n3[C@H]2[C@H](O)[C@@H]2O[C@H]12 0.193, CO[C@H]1C[C@@H]2C[C@H](O)CC(CC(=O)O[C@@H](C=CCC(C)C)C[C@@H]3CC[C@H](C)[C@@H](C1)O3)O2 0.41, C=CC[C@@H]1C=C[C@H](ON=C[C@@H](NS(=O)(=O)c2ccc(C)cc2)[C@H](C)C=CCC(=O)OC)[C@@H](CO)O1 0.278, CO[C@H]1COC(=O)CCC[C@H](C)[C@@H](OC)COC(=O)CC=C[C@@H]1C -1.22, O=C(NN=C1C[C@@H](O)[C@@H](O)[C@@H]2[C@@H]3C(=O)N(Cc4ccccc4)C(=O)[C@@H]3CC[C@H]12)OCc1ccccc1 -1.04, CCOC(=O)[C@H](CC(C)C)NC(=O)CCC1CC(OC(=O)NCCc2ccc(F)cc2)CC2(CCCC(COC(=O)NCc3cccc4ccccc34)O2)O1 (stereo not given in full) 3.27
